From the supplement of paper PMC6555819

system: VDR:RXRa (NR concentration 270 nM, RXRa partner concentration 90 nM); experiment: PBM binding z-score (relative to random genomic background probes); higher = stronger binding; sequences stand for … in GC…GCGATTGACAGCGTAGAATGAAGG
Description: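 Protein-binding microarray (Agilent 4x180K custom design, double-stranded 60-nt probes: 5' GC cap, 34-nt variable region, 24-nt constant primer region; full probe sequence given). Purified or IVT nuclear receptor:RXRα heterodimers (3:1 NR:RXRα, mostly 270:90 nM) or homodimers were incubated for 1 h in PBS with 2% milk and no ligand, then detected with Alexa488 antibodies. Fluorescence from o1-orientation probes (~5 replicates averaged) was converted to z-scores against 500 random hg19 background probes. Variable regions are seed direct-repeat (DR0–DR5) sites, all their single-nucleotide variants and half-site ablations.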

Row | Sequence | PBM binding z-score
1 | ATCGAAAGGTCGACGAGATGAGTATACACCGTTT | 2.46
2 | AGTCAAAGTTCATCTAGGGAACGTAAGATATGCT | 4.73
3 | CCTCGGAGGACAAAAGGTCAGAGCTGTCCGCTTT | 3.17
4 | AGAATGAGGTTATACGTTGATCAGGGAAGAAAGT | 1.39
5 | TCTTGTATATCAACAGGAGGTTAAGAAAGATCGA | 1.28
6 | TCTTGTAGATCAAGCAGGTTAAGGAAGCCTGAGT | -0.0838
7 | GCGACTGGGGCATCAGCACGTTACCATAACTTAA | -0.365
8 | ATCGAAAGGTCGAGGCGAGTATAGAGAAAGGGAA | 2.33
9 | CGTCCAAGGTCAATGCTAGGTCAGAGAAAGCATT | 4.76
10 | GCAGACATGTGAAACGCAGGTAACTCAGGGTGGC | -0.478
11 | ATCTCTAGGTAACCCAGTTCAGTGAATGCCGAAC | 2.74
12 | CCTTACGGGTCACTACAGGTTATAGCATCGGAGT | 4.06
13 | ACTATTAGTTGATACGAGGGCAACCGATAGGTTG | 0.867
14 | CAAACTAGGTCACAGAGGTCACAGTCCGTGCGTA | 7.66
15 | GCGACTGGGGCCTCAGCAGGTTACCATAACTTAA | -0.529
16 | ATCTCTAGGTAAAGATAGTTAAGTGAATGCAAAT | 0.487
17 | CCTCGGAGGACAGAAGGTAAGAGCTGTCCGCTTT | -0.622
18 | CGCCAAAGTTCAAGGTAACGTAACAGAAAGCAGC | 3.76
19 | GCTGCTAGGTCTACTGATGGTCAGCTAAAGCTCG | -0.746
20 | AGAATGAGGTAAAGATCAGGGAAACAGAATACAT | 0.0577

Row | Sequence | PBM binding z-score
21 | AGAGACAGGTGAGTGAAGGTAACTCAGCTGGACG | -0.141
22 | GCTTACGGGTCATAGGTTATAGCATGAATAGAAT | 3.91
23 | CCGACTGGGGCAAAGGGTACCATACTCAGTACGA | 0.4
24 | ATATGTAGGTTAAGGGGCATTCAGGTTGGTTCGC | 2.2
25 | CCTGCTAGGTCATGGTCAGCTACTCTACAGTATG | 1.46
26 | GCTGACAGGTGAAACGCAGGTAACTCAGGGTGGC | -0.355
27 | CCTAGTTGGTCATGGTCACACACGCTATAGGTAC | 0.655
28 | CGTCCAAGGTCAAAGGTCAGTGACGAGATGACGG | 6.67
29 | GCTAGTTGGTCAGTAAAGGGTCACACACCGGTCG | 3.09
30 | TAGCCTAGGTCATTGGGCCAATATAGTACGCATC | 2.33
31 | TCTTGTAAATCAAAGGTTAAGAAAGCCGAAGCCT | 1.07
32 | ATATGTAGGTTATCGGGTCATTCAATTTGCGCAT | 3.87
33 | CCTAGCAGGCCAATCTGGGTCGCTCAAGGCTTGA | 0.301
34 | CCTGCTAGGTCATGGTCCGCTAATCTACAGTATG | 1.27
35 | CAAACTAGGTCACGAAATGTCAAAGTCGAATGAC | 3.47
36 | GCTAATAGTTGAAAGGGCAACCGAATGATTCTCG | 0.767
37 | TCATATAGGTAATACAGGTGTAAGTCGGCATCTA | 1.17
38 | CGTCCATGGTCATAGGAGGTCAGTGAAGACAGAT | 2.94
39 | GCTAGTTGGTCAGTGAAAGGTCACACACCGGTCG | 4.14
40 | TCGTGTAGATCAAAGGTTAAGAAAGCCGAAGCCT | 1.45
